Results: PubChem BioAssay (NCI)
This is part of a sample that, as a whole, favours compounds with a hit. Of some 83,000 tested, about 20% had one in any assay.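 Single-concentration screen, 48 h exposure, 96-well plates. Endpoint: percent growth. Below 10 = active.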 A number with no mark means an inactive call. Active and inactive are the calls of the source.

The compounds below were run on HCT-15 colon (assay: NCI-60 one-dose screen, 48 h (100 = growth as untreated, 0 = no growth, -100 = all killed)). Conditions: 10 µM unless noted.

Row | Structure (SMILES) | growth
1 | NS(=O)(=O)c1ccc(Nc2nc(N/N=C/c3c[nH]c4ccccc34)nc(Nc3ccccc3)n2)cc1 | 75.5%
2 | CCc1cccc2c3c(sc12)C(c1ccc(OC)cc1)C(C#N)=C(/N=C/c1ccc(Cl)cc1)O3 (stereo not drawn) | 20.2%
3 | Cn1ccnc1C(=O)/C=C/c1ccc(CNC(=O)c2ccc(F)cc2)cc1 | 8.09% (active)
4 | N#Cc1cccc(NC(=O)c2cc(-c3ccc(F)cc3F)ccc2O)c1 | 6.97% (active)
5 | O=S(=O)(NCCCNc1nccc(-c2[nH]c(-c3ccccc3)nc2-c2ccc(Cl)c(O)c2)n1)c1cccc2ccccc12 | 16.3%
6 | CC1(C)[C@@H](O)CC[C@]2(C)[C@H]3CC[C@@H]4[C@H]5[C@H](C(=O)/C=C\c6ccncc6)CC[C@]5(O)CC[C@@]4(C)[C@]3(C)CC[C@@H]12 | 20.3%
7 | CS(=O)(=O)Nc1cc(-c2ccc3ncc(C#N)c(N[C@H](CO)c4ccccc4)c3c2)cnc1Cl | 36.7%
8 | O=C(CSc1nc2ccccc2c(=O)n1-c1ccccc1)Nc1ccc(-c2nc3ccc([N+](=O)[O-])cc3[nH]2)cc1 | 61.3%
9 | Oc1cccc2ccc(-c3nnc(SCc4ccc(O)c5ncccc45)n3-c3ccccc3)nc12 | 16.5%
10 | C=CCn1c(SCC(=O)Nc2ccc(C(=O)/C=C/c3ccc(C)cc3)cc2)nnc1-c1c[nH]c2ccccc12 | 71.5%
11 | C[C@@H](Nc1c(C#N)cnc2ccc(-c3cnc(Cl)c(NS(C)(=O)=O)c3)cc12)c1ccccc1 | 10.2%
12 | CCN(CC)c1ccc(NC2=C(Cl)C(=O)c3nc(C)ccc3C2=O)cc1 | -52.7% (active)
13 | C#Cc1nc(C(=O)NCCC(=O)Nc2ccc(NC(=O)c3ccc(/C=C/C(=O)c4nccn4C)cc3)cc2)cs1 | 16.7%
14 | CCN(CC)CCn1c2ccc(O)cc2c2sc3cc(OC)ccc3c(=O)c21 | 4.47% (active)
15 | CC1(C)CC[C@]2(C(=O)N3CCOCC3)CC[C@]3(C)C(=CC[C@@H]4[C@@]5(C)C/C(=C/c6ccccn6)C(=O)C(C)(C)[C@@H]5CC[C@]43C)[C@@H]2C1 | 52.1%
16 | Cc1nc(-c2ccccc2O)ccc1C(=O)N=Nc1c(O)[nH]c2ccc(Br)cc12 | 69.9%
17 | O=C(CCn1c[n+](CC(=O)c2ccc(-c3ccccc3)cc2)c2ccccc21)Nc1cccc2cccnc12 | 93.8%
18 | COC(=O)c1[nH]nc2c1C1(C(=O)c3cccc4cccc1c34)C(C#N)=C(N)O2 (stereo not drawn) | 99.4%
19 | N=c1c2cc(-c3ccccc3)oc2ncn1/N=C/c1ccc(Cl)cc1 | 56.8%

Row | Structure (SMILES) | growth
20 | Cc1ccc(-n2c(/C=C3\C(=O)Nc4ccccc43)ccc2CO)cc1 | 31.2%
21 | CC(=O)N(C)C1CCc2c(sc(NC(=O)c3ccc(C(C)(C)C)cc3)c2C(N)=O)C1 (stereo not drawn) | 57.1%
22 | CC1(C)[C@@H](O)CC[C@]2(C)[C@H]3CC[C@@H]4[C@H]5[C@H](C(=O)/C=C\c6ccc([N+](=O)[O-])cc6)CC[C@]5(O)CC[C@@]4(C)[C@]3(C)CC[C@@H]12 | 27.5%
23 | Cc1ccc(NC(=O)CNc2cc(C(N)=O)cc(F)c2C)c(Cl)c1 | 103%
24 | COc1ccc(N2CCN(C3=C(Cl)C(=O)C(C)=C(C)C3=O)CC2)cc1 | 110%
25 | CN1CCN(c2ccc(/C=N/Nc3nc4ccccc4c(=O)n3-c3ccccc3)cc2)CC1 | 99.2%
26 | COc1cc(-c2nc3sccn3c2-c2ccnc(S(C)(=O)=O)n2)ccc1F | 77.9%
27 | Cc1ccc2c(c1)Oc1nc(N)c(C#N)c(N)c1C2Sc1ccc(F)cc1 (stereo not drawn) | -77.9% (active)
28 | CCCn1cnc2c(c1=N)C(c1ccc(F)cc1)c1sc3c(C)cccc3c1O2 (stereo not drawn) | 18.5%
29 | COc1ccc(Cn2cc3c(c2-c2cc(OC)c(OC)c(OC)c2)CCc2c(CN4CCCC4)noc2-3)cc1 | 21.1%
30 | CC1=N[C@@H]2CN(C(=O)OC(C)(C)C)C[C@@H]2n2c1cc1ccccc1c2=O | 104%
31 | COc1cc(OC)cc(C(=O)Nc2cccc(C#Cc3cccc4[nH]nc(N)c34)c2)c1 | 31.1%
32 | COc1ccccc1-n1cc(C#N)c(N)c1C(=O)c1ccc(Br)cc1 | 35.1%
33 | CS(=O)(=O)Nc1cc(-c2ccc3ncc(C#N)c(NCc4cccc(F)c4)c3c2)cnc1Cl | 5.75% (active)
34 | CC[C@H](CO)Nc1ccc2ncc(C#Cc3cncc(C(=O)Nc4ccc(CN5CCN(C)CC5)c(C(F)(F)F)c4)c3)n2n1 | -38.1% (active)
35 | COc1cc(-c2nc(SCCC(C)C)nc(NNC(=O)c3ccncc3)c2C#N)cc(OC)c1OC | 78.1%
36 | CCCCCc1ccc(S(=O)(=O)Nc2cc(-c3csc(NC(=O)CN4CCN(CCO)CC4)n3)ccc2OC)cc1 | -9.25% (active)
37 | CCCn1cnc2c(c1=N)C(c1ccc(OC)cc1)c1sc3c(CC)cccc3c1O2 (stereo not drawn) | 18.9%
38 | C#Cc1ccc(C(=O)NCc2ccc(/C=C/C(=O)c3nccn3C)cc2)cc1 | 2.77% (active)
